Compound activity as filed in PubChem BioAssay.
DT40 TDP1 no CPT: qHTS for Inhibitors of human tyrosyl-DNA phosphodiesterase 1 (TDP1): qHTS in cells in absence of CPT; DT40 Tdp1-/- hTDP1 cells, no CPT, ATP luminescence, 48 h; Potency, µM (titrated, usually from 46.2 µM), usual class: inhibitors; actives 15% (n = 420,000); AID 686978, 2013; note: nearly all actives have a fitted effect of over 55% in size
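Seeded 400 DT40-hTDP1 cells/well (vehicle DMSO, no 20 nM CPT); pinned compounds; ≥48 hr at 37 °C; CellTiter-Glo luminescence as viability measure.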
IL1B secr inh: blocks inflammasome-driven IL-1 beta release; activity change, % at 57.5 µM; AID 743279; THP-1 LPS/ATP IL-1B secretion, AlphaLISA, 16 h; active compounds read low; actives 4.7% (n = 360,000); in the data active = activity change below about -50%; inconclusive = mostly about -30% to -49%
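THP-1 cells pretreated 1 hr with compounds (up to 57.5 uM final), then stimulated with LPS (250 ng/mL final) plus ATP (1.25 mM final); secreted IL-1B measured by AlphaLISA after 16 hr, decreased signal indicating inhibition.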
DT40 TDP1 CPT: growth inhibition of DT40 Tdp1-/-;hTDP1 cells with camptothecin (screen for TDP1 inhibitors); Potency, µM (doses to about 46.2 µM), usual class: inhibitors; AID 686979; chicken DT40 Tdp1-/-;hTDP1 cells + 20 nM CPT, ATP luminescence, 48 h; actives 12% (n = 420,000); note: nearly all actives have a fitted effect of over 55% in size
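Cell growth measured by CellTiter-Glo luminescence after a minimum 48 h, 37 C compound exposure with 20 nM CPT in Tdp1-knockout DT40 cells stably expressing hTDP1, seeded 400/well; qHTS titration format.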
ELG1 DNA repair: inhibitors of ELG1-dependent DNA repair in HEK293T cells. HEK293T ELG1-luciferase reporter, luminescence, 16 h; DNA damage induced by 5-fluorouridine. Potency, µM (doses to about 46.1 µM), most hits filed as inhibitors. actives 2.3% (n = 330,000); note: nearly all actives have a fitted effect of over 55% in size
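DMSO vehicle served as the neutral condition. Each well held 2,000 cells given 5-fluorouridine plus compound; after 16 hr at 37 °C/5% CO2, ONE-Glo was added and luciferase measured 30 min later.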
Giardia killer: kills Giardia lamblia; Giardia lamblia trophozoite viability; activity change, % at 7.66 µM, hits read low; actives 0.15% (n = 340,000); AID 540267; in the data active = activity change below about -80%; inconclusive = between about -30% and that limit;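 note: parasites exposed to compound for two days anaerobically before the ATP read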
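Compounds were tested on trophozoites seeded at 100 cells/well and held 48 hrs at 37 deg C anaerobically. An ATP-based luminescent kit measured the remaining live cells.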
TDP1 block: blocks human tyrosyl-DNA phosphodiesterase 1. recombinant TDP1, AlphaScreen DNA substrate cleavage. Potency, µM (top dose mostly 130 µM), most hits filed as inhibitors. actives 0.28% (n = 350,000). AID 485290; note: nearly all actives have a fitted effect of over 40% in size
Target sequence (Q9NUW8 whole entry, looked up): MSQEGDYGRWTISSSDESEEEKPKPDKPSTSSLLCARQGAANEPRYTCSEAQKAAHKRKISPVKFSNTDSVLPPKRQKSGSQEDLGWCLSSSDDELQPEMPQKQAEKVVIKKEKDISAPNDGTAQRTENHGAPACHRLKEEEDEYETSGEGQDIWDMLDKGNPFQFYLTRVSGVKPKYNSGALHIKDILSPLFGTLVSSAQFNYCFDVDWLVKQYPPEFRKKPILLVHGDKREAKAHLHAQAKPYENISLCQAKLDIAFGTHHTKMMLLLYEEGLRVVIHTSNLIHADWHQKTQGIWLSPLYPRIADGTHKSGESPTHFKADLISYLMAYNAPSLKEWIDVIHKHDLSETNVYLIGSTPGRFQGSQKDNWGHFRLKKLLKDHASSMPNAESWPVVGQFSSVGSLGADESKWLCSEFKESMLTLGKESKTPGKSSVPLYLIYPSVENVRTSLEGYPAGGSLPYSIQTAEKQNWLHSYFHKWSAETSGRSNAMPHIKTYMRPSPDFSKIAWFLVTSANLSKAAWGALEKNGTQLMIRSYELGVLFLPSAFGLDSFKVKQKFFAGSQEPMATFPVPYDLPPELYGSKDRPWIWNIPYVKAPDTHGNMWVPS
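Here, a 5' biotin and 3' phosphotyrosine-FITC DNA oligonucleotide reports Tdp1 activity: intact substrate bridges AlphaScreen beads, while cleavage leaves a 3' phosphate and drops signal. All incubations at room temperature.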
Each line names hits and unclear results; the compound was inactive in the other large screens. This is a sample that favours compounds with a hit; in the whole collection about 19% have one here. Unless noted, calls come from the whole dose curve; as a rule, active = well fitted curve in the direction sought with a large enough effect; inconclusive = small, poorly fitted or top-dose-only effect, or another doubt; inactive = no such curve, though single readings can be large; an effect the other way counts as inactive or inconclusive.

CCN(C(=O)c1cc2cc3ccc(C)cc3nc2o1)c1ccc(OC)cc1	DT40 TDP1 no CPT inconclusive, IL1B secr inh -52
COc1ccc(/C(=C/Nc2cccc(Br)c2)C(C)=O)cc1OC	DT40 TDP1 no CPT inconclusive, IL1B secr inh -84, ELG1 DNA repair inconclusive
C[N+]1(C)CC(O)[C@H](C(=O)[O-])C1 (stereo not given in full)	none (no result: IL1B secr inh, ELG1 DNA repair, Giardia killer)
O=C(Nc1ccc(C(=O)N2CCCCC2)cc1)c1ccc([N+](=O)[O-])cc1	DT40 TDP1 no CPT inconclusive, ELG1 DNA repair inconclusive
COc1ccc(-c2nc3ccccc3c(=O)n2NC(=O)c2cccnc2Cl)cc1OC	none
O=C(NCCc1ccccc1)c1cc(=O)[nH]c2ccccc12	none
Cc1ccc(S(=O)(=O)N(C)C)cc1NC(=O)c1cc(-c2ccncc2)nc2ccccc12	DT40 TDP1 no CPT 4.1µM, DT40 TDP1 CPT inconclusive, ELG1 DNA repair inconclusive
COc1ccc(C(=O)NC2CCN(Cc3c(F)cccc3Cl)CC2)cc1OC	DT40 TDP1 no CPT inconclusive, ELG1 DNA repair inconclusive (no result: TDP1 block)
O=C(c1ccc(F)cc1)c1cn(Cc2ccccc2F)c2cc3c(cc2c1=O)OCCO3	DT40 TDP1 no CPT 21µM, DT40 TDP1 CPT inconclusive (no result: IL1B secr inh, ELG1 DNA repair, Giardia killer)
Cc1cccc(Nc2ncnc3onc(-c4ccc(Cl)cc4)c23)c1C	none (no result: IL1B secr inh, ELG1 DNA repair, Giardia killer)
Cc1ccc2nc(/C(C#N)=C\c3cc(C)n(-c4cccc([N+](=O)[O-])c4)c3C)[nH]c2c1	DT40 TDP1 no CPT 9.2µM, IL1B secr inh inconclusive, DT40 TDP1 CPT 8.2µM, ELG1 DNA repair inconclusive
O=C(Nc1cccnc1)C(Cc1ccccc1)n1cccc1 (stereo not given)	DT40 TDP1 CPT inconclusive
COC(=O)/C=C1\OC(c2ccccc2)=CC1=O	none (no result: DT40 TDP1 no CPT, IL1B secr inh, DT40 TDP1 CPT, Giardia killer)
Cc1ccc(C)c(S(=O)(=O)N2CCN(C(=O)CCNS(=O)(=O)c3ccc(C)c(C)c3)CC2)c1	DT40 TDP1 no CPT 18µM, DT40 TDP1 CPT inconclusive, ELG1 DNA repair inconclusive
COc1ccc(C2N(c3ccc4c(c3)OCCO4)C(=O)C2(F)F)cc1OC (stereo not given)	IL1B secr inh -79
COc1ccc(OC)c(NC(=O)CSc2nc(N3CCOCC3)nc(N3CCOCC3)n2)c1	DT40 TDP1 no CPT inconclusive, DT40 TDP1 CPT inconclusive
COc1ccc(OC)c(/C=C2\SC(N3CCCCC3)=NC2=O)c1	DT40 TDP1 no CPT 5.8µM, IL1B secr inh inconclusive, DT40 TDP1 CPT 7.3µM, ELG1 DNA repair inconclusive (no result: TDP1 block)
CCCn1c(SCC(=O)Nc2cccc(S(=O)(=O)N(C)C)c2)nc2ccccc2c1=O	DT40 TDP1 no CPT inconclusive, DT40 TDP1 CPT inconclusive, ELG1 DNA repair 23µM (no result: TDP1 block)
O=C(NCC1CCCO1)/C(=C/c1cn(-c2ccccc2)nc1-c1cccnc1)NC(=O)c1ccccc1 (stereo not given)	DT40 TDP1 no CPT inconclusive, IL1B secr inh inconclusive, DT40 TDP1 CPT inconclusive, ELG1 DNA repair 21µM
Cc1ccc2cc(C=O)c(Cl)nc2c1	DT40 TDP1 no CPT inconclusive, DT40 TDP1 CPT inconclusive
Cc1cc(C)cc(OCC(=O)Nc2nc3c(s2)CC(C(C)(C)C)CC3)c1 (stereo not given)	DT40 TDP1 no CPT 23.1µM, DT40 TDP1 CPT 18.4µM (no result: IL1B secr inh, ELG1 DNA repair, Giardia killer)
CC(=O)N1Cc2cc(C(=O)NCC(F)(F)F)nc(-c3cccc(-c4cc5ccccc5o4)c3)c2[C@@H]1CCO	DT40 TDP1 no CPT inconclusive (no result: ELG1 DNA repair, Giardia killer, TDP1 block)
COC(=O)C(N)Cc1ccc(Cl)cc1 (stereo not given)	none
CN(C)c1ccc(C(=S)N2CCCCCC2)cc1	DT40 TDP1 no CPT 16.4µM, DT40 TDP1 CPT inconclusive, ELG1 DNA repair inconclusive
COc1cccc(-c2ccc3c(c2)N(Cc2cccc(F)c2)C(=O)C(C)S3)c1 (stereo not given)	DT40 TDP1 no CPT inconclusive, DT40 TDP1 CPT inconclusive (no result: ELG1 DNA repair, Giardia killer, TDP1 block)
